Bioassay records as filed in PubChem BioAssay.
Only some compounds are listed: those with a hit (about 1.2% of all), similar ones and a draw of the others.
zVAD death inh: blocks zVAD induced death of L929 cells; 0.38% of 220,000 active; L929 zVAD necroptosis rescue, ATP luminescence, 24 h; with zVAD 60 µM; viability rescue, % at 10 µM;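 active = activation, scaled between plate controls, above about 75%, limit read from the data; inactive = activation under that limit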;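 note: 0% = zVAD with DMSO and 100% = DMSO alone without zVAD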
TNF necrop inh: inhibitors of TNF-alpha induced necroptosis in Jurkat FADD-/- cells; Jurkat FADD-/- TNF necroptosis rescue, ATP luminescence, 24 h; 0 = TNF only, 100 = no-TNF cells; activation (protection from cell death), % at 10 µM; 0.068% of 220,000 active; AID 463075;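 active = activation, meaning protection from cell death, of at least 50% relative to plate controls; inactive = activation below 50%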;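 note: necroptosis triggered by 40 ng/mL TNF-alpha added together with compound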
eIF4E-4G inh: blocks eIF4E binding to eIF4G; 0.37% of 220,000 active; TR-FRET eIF4E-eIF4GI(517-606) binding, 2 h; inhibition, % at 21.7 µM;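 active = inhibition above about 30%, limit read from the data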;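 note: 0% = full FRET control wells and 100% = background wells lacking eIF4GI fragment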
EBV gp42 inh: EBV gp42 inhibition | Q1HVG2 | Fluorescence polarization binding assay, mP read-out | inhibition, % (tested at 21.74 µM) | 0.42% of 220,000 active | AID 1085; in the data active = inhibition above about 50%
zVAD necrop conf: confirmed blocker of zVAD induced death in L929 cells; shares compounds with zVAD death inh; L929 zVAD-induced necroptosis rescue, ATP luminescence, 24 h; activation (protection from necroptosis), % at 10 µM; 16% of 760 active; AID 463117;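 active = mean protection from necroptosis of at least 50% over duplicate tests; inactive = mean protection below 50%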;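 note: 0% = cells with zVAD alone and 100% = vehicle cells without zVAD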
Numbers without * were called inactive; . = not tested or not shown.

SMILES	zVAD death inh	TNF necrop inh	eIF4E-4G inh	EBV gp42 inh	zVAD necrop conf
O=C(Nc1nccs1)c1ccc(S(=O)(=O)N2CCCCC2)cc1	104*	52*	-2	-3	77*
c1ccc(Nc2nc3ccccc3[nH]2)nc1	75*	0	-1	-3	8
O=C(CSc1n[nH]c(=O)[nH]c1=O)Nc1cccc(S(=O)(=O)N2CCOCC2)c1	2	0	-2	-11	.
C(=N\Nc1nc2ccccc2[nH]1)/c1ccccc1	84*	13	0	-7	7
COc1ccc(/C=C/C(=O)c2ccc[nH]2)cc1OC	89*	20	13	-17	42
Cc1ccc(NC(=O)CSc2ccc(-c3cccnc3)nn2)cc1Cl	82*	1	4	-34	1
Nc1c(C(=O)OCC2CCCO2)c2nc3ccccc3nc2n1-c1ccc2c(c1)OCCO2 (stereo unspecified)	93*	-7	-3	-14	2
CCCCNC(=O)Nc1nc2ccc(CC)cc2s1	78*	8	2	6	2
COc1ccc2nc(NC(=O)CN3CCOCC3)sc2c1	11	1	1	-25	.
Cc1ccc(CSCC(=O)NCc2ccc(F)cc2)cc1	1	6	-7	8	.
Clc1ccc(/C=N/NC2=Nc3cccc4cccc2c34)cc1	1	2	-2	22	.
CN(C)C(=O)c1ccc(-c2nnc(NCc3ccccc3)c3ccccc23)cc1	75*	2	0	-20	36
CCOC(=O)c1ccc2ncc(-c3ccccc3)nc2c1	76*	0	4	2	1
CCOc1ccccc1NC(=O)Nc1ccc(Br)cn1	4	-1	-1	-17	.
CCN1CCN(Cc2ccc(NC(=O)c3cc(NC(=O)c4ccno4)cc(OC)c3)cc2C(F)(F)F)CC1	77*	-8	-4	-19	73*
Cc1cccc(NC(=O)CSc2nnnn2-c2ccc3c(c2)OCCO3)n1	69	0	-1	-5	.
CN=C1S/C(=C\c2cn(CC(=O)OC)c3ccccc23)C(=O)N1C	75*	1	1	-10	0
C=CCOc1ccc(/C=N/Nc2ccccn2)cc1OC	85*	8	-3	3	1
S=C(Nc1ccc(Nc2ccccc2)cc1)N1CCN(c2ncccn2)CC1	2	-1	-3	1	.
Cc1cc(C)c(C#N)c(SCC(=O)N2CCN(Cc3ccccc3)CC2)n1	0	-1	0	13	.
CCNC(=O)c1c(O)c2ccccc2[nH]c1=O	76*	55*	6	6	2
O=S(=O)(Cc1ccccc1)c1cnc2ccccc2n1	67	17	16	-14	.
O=C(Cn1nnc(-c2ccc(Cl)cc2)n1)NC1CC2CCC1C2 (stereo unspecified)	83*	1	.	-20	10
COc1ccc(NC(=O)Nc2ccc(Cc3ccncc3)cc2)cc1OC	82*	0	14	-19	37
COc1ccc(NC(=O)Nc2ccc(Br)cn2)cc1OC	77*	19	-6	-1	39
SMILES	zVAD death inh	TNF necrop inh	eIF4E-4G inh	EBV gp42 inh	zVAD necrop conf
O=C(Cn1nc2n(c1=O)-c1ccccc1SC2)N/N=C/c1ccncc1	0	3	-2	-7	.
CCc1ccc(-c2cc(C(=O)NN3CCOCC3)c3ccccc3n2)cc1	0	-4	8	10	.
Cc1ccc(-c2cc(-c3ccc(C)o3)nc(N)c2C#N)cc1	-1	-8	12	4	.
CCC(C)[C@H](NC(=O)Nc1ccc(C)cc1C)C(=O)O (stereo partly specified)	1	3	2	-13	.
N#CCCCN1C(=O)C(=C(C#N)C#N)c2ccccc21	76*	-1	0	-4	0
Cc1cc(NC(=S)N(CCCN2CCOCC2)Cc2ccco2)ccc1Cl	0	2	-2	4	.
Cc1ccnc(NS(=O)(=O)c2ccc(C(C)(C)C)cc2)c1	4	1	0	0	.
O=C(Nc1ccc(-c2csc(Nc3cccc(C(F)(F)F)c3)n2)cc1)c1ccccc1	83*	8	-3	-21	38
